Measured values: PubChem BioAssay AID2279 (Southern Research Specialized Biocontainment Screening …, 2010)
Entries with a potency or affinity are not part of this list. Active and inactive are the calls of the source. The rule behind the calls is not given here.

Assay: CCR5-tropic HIV-1 fusion blockers – cell-based, CCR5-tropic Env, dose response (AID 2279)
Conditions: CCR5-tropic HIV-1 Env, reporter read-out; series mostly up to 50 µM

outcome, inactive:
CCc1ccc(S(=O)(=O)/N=C2\C=C(NS(=O)(=O)c3ccccc3)C(=O)c3ccccc32)cc1, O=C(O)c1cccc(-n2cccc2/C=C2/NC(=O)N(c3ccc(Cl)cc3)C2=O)c1, O=C(O)c1cc(NN=C2c3ccccc3-c3ccccc32)ccc1Cl, O=c1/c(=C\c2cc([N+](=O)[O-])cc([N+](=O)[O-])c2O)sc2nc3ccccc3n12, O=C(NN1C(=O)/C(=C/c2ccc(O)c([N+](=O)[O-])c2)SC1=S)c1ccccc1Cl, CCOc1cc(/C=C2/C(=N)N3C(=NC2=O)SN=C3S(=O)(=O)C(C)C)ccc1OC(=O)c1ccco1, COc1ccc(C(=O)COC(=O)c2ccccc2NS(=O)(=O)c2ccc(O)c([N+](=O)[O-])c2)cc1, O=c1[nH]c(=S)[nH]c2c1C(c1ccc(Br)cc1)c1c([nH]c(=S)[nH]c1=O)O2, O=C(O)COc1ccc(Br)cc1C(c1c(C(=O)O)[nH]c2ccccc12)c1c(C(=O)O)[nH]c2ccccc12, O=C(O)c1ccc(N/N=C/c2ccc(-c3cccc(Cl)c3)o2)cc1, CCS(=O)(=O)C1=NSC2=NC(=O)/C(=C\c3ccc(OS(=O)(=O)c4ccccc4)c(OC)c3)C(=N)N21, O=C(CN1C(=O)/C(=C2\SC(=S)N(CCS(=O)(=O)O)C2=O)c2ccccc21)Nc1cccc(Br)c1, COc1ccccc1OCCOc1ccc(/C=C2\C(=N)N3N=C(S(C)(=O)=O)SC3=NC2=O)cc1, Nc1c(S(=O)(=O)O)cc(NC(=O)c2ccccc2)c2c1C(=O)c1ccccc1C2=O, Cc1cccc(C)c1-n1cccc1/C=C1\SC(=S)N(c2cccc(C(=O)O)c2)C1=O, COc1cccc(-c2nc(SCC(=O)Nc3nc(-c4ccccc4)c(C)s3)[nH]c(=O)c2C#N)c1, O=C(O)c1cccc2c(-c3ccccc3)c(-c3ccccc3)[nH]c12, CCc1ccc(N=C2NC(=O)/C(=C/c3cc(Br)c(OCC(=O)O)c(OC)c3)S2)cc1, O=S(=O)(Nc1nc(-c2sccc2Cl)cs1)c1cc(Cl)ccc1Cl, O=C(O)c1ccc(-c2ccc(/C=C3\NC(=O)N(Cc4ccc(Cl)cc4)C3=O)o2)cc1Cl, O=C(O)c1[nH]c2ccccc2c1C(c1ccccc1)c1c(C(=O)O)[nH]c2ccccc12, O=C1NC(=Nc2ccccc2Cl)S/C1=C\c1cccc([N+](=O)[O-])c1O, COc1ccc(O)c(C(=O)c2cc(SCC(=O)O)c3nc4sc5c(c4c(=O)n3c2)CCCC5)c1, O=C(O)CSc1nc(-c2ccc(Cl)cc2)nc2c1oc1ccccc12, COc1cc(/C=C(\C#N)c2nc3ccc(C)cc3[nH]2)cc([N+](=O)[O-])c1O, COc1cc(/C=C2\C(=N)N3N=C(S(C)(=O)=O)SC3=NC2=O)cc(OC)c1OCCOc1cccc(C)c1, CCOc1ccc(NC(=NCc2ccc3c(c2)OCO3)SC2CC(=O)N(c3ccc(C(=O)O)cc3)C2=O)cc1 (centres undefined), Cc1cc(C)cc(-n2cccc2/C=C2/C(=N)N3C(=NC2=O)SN=C3S(C)(=O)=O)c1, O=C1NN(c2ccc(F)c(Cl)c2)C(=O)/C1=C\c1cccc(OC(=O)c2cccs2)c1, CC(C)CS(=O)(=O)C1=NN2C(=N)/C(=C\c3ccc(OC(=O)c4ccco4)cc3)C(=O)N=C2S1, Cc1ccc(-n2cccc2/C=C2/C(=N)N3C(=NC2=O)SN=C3S(C)(=O)=O)cc1Cl, O=C1N/C(=N\S(=O)(=O)c2ccccc2)S/C1=C\c1cc([N+](=O)[O-])ccc1O, CS(=O)(=O)C1=NSC2=NC(=O)/C(=C\c3cccn3-c3ccc(Cl)cc3)C(=N)N21, CS(=O)(=O)C1=NSC2=NC(=O)/C(=C\c3ccc(OC(=O)c4ccco4)c(Br)c3)C(=N)N21
